Here are results for 103 compounds from ChEMBL document CHEMBL3988442, “University of Dundee, Small-Polar-MMV Screening Library” (2021).

Among all 48,000 compounds or so, about 13,000 (27%) showed an effect of 50% or more. The list shows a part of the results.

The assay has as its system Wolbachia pipientis. As to the kind of experiment: Anti-Wolbachia Cell-Based Screen. In kind it is functional. Details: scale not given: in the data most compounds retested in dose-response had high values. Conditions: 5 µM.
As to `CCc1noc(C(C)N2CCN(Cc3nnc(C4CC4)o3)CC2)n1` (stereo not drawn), the “Percent Effect” value is listed as 4.733%.
Consider `O=C(CNC(=O)c1ccoc1)NC(c1ccc(F)cc1)C(F)(F)F` (stereo not drawn), for which the “Percent Effect” value came to 0.03163%.
As to `COCc1ccc(C(=O)N2CCN(CCS(C)(=O)=O)CC2)cc1`, the “Percent Effect” value is on record as 1.51%.
For `Cc1nn(C)c(C)c1NC(=O)CNc1cccc(CC(F)(F)F)c1`, the “Percent Effect” value is on record as -3.048%.
Then `CCC(CNC(=O)c1ccc(F)cc1F)N1CCc2ccccc2C1` (stereo not drawn), with 10.38%; and `CN(CC(=O)N1CCCC1c1cnn(C)c1)c1ccc(Cl)cn1` (stereo not drawn), with 7.888%; and `CC(C)CS(=O)(=O)CC(=O)NC(C)c1nnc2n1CCC2` (stereo not drawn), with 85.29%.
Then `CC(CNC(=O)N1CCS(=O)(=O)CC1)Cc1cccs1` (stereo not drawn), with 21.62%; and `Cc1cc(CN2CCN(C(=O)C3CCC3)[C@@H]3CS(=O)(=O)C[C@@H]32)ccc1F`, with -7.739%.
Regarding `Cc1nn(C)c(C)c1C1CCCN1Cc1nnc(C2CC2)n1C` (stereo not drawn), the “Percent Effect” value is given as -7.496%.
As to `Cn1cc(CCCN2CCN(Cc3cccc(O)c3)CC2)cn1`, the “Percent Effect” value was 5.998%.
Regarding `COc1ccc(-c2cc(C3CCNCC3)ccn2)cc1.Cl`, the “Percent Effect” value was found to be 126.8%.
Regarding `O=S1(=O)C[C@@H]2[C@H](C1)N(Cc1cc(F)cc(Cl)c1)CCN2CCO`, the “Percent Effect” value stood at 3.698%.
The value for `COc1ccccc1C1CNC(=O)c2nc(-c3c(C)n[nH]c3C)[nH]c2C1` (stereo not drawn) was -21.26%.
`CCCc1nc(CN2CCOC(Cn3cncn3)C2)no1` (stereo not drawn): the “Percent Effect” value is recorded as 3.436%.
Regarding `C(=C\c1ccc(CN2CCCC2)cn1)/c1ccccc1`, the “Percent Effect” value is -4.188%.
For the compound `Cc1ccc(CN2CCOC3(CCN(C(=O)C4CC=CC4)CC3)C2)cc1.O=C(O)C(F)(F)F`, the “Percent Effect” value is reported as 15.78%.
With `O=C(O)C(F)(F)F.O=C(O)C(F)(F)F.c1csc(CN2CCC3(CC2)CCN(CC2CC2)CC3)n1`, the “Percent Effect” value is reported as 12.33%.
In the case of `COCCN1CCC2(CCN(C(=O)c3ccc(F)cc3)CC2)C1=O`, the “Percent Effect” value worked out at 82.71%.
`COCCc1noc(CN2CCCCC2Cn2cccn2)n1` (stereo not drawn): the “Percent Effect” value amounted to 100.4%.
On to `CN(Cc1ccncc1)C1CCC[C@@H]2CN(c3ncccn3)C[C@H]12` (stereo partly drawn), for which the “Percent Effect” value is listed as -7.905%.
Then `CSCC(=O)N1CCCN(c2ccncc2C)CC1`, with -12.26%; and `COc1cccc(-c2ncc(CN3CCOCC(O)C3)s2)c1` (stereo not drawn), with -5.443%; and `O=C(CC1CC1)N1CCCn2c(nnc2Cn2cccc2)C1`, with -9.469%.
Take `c1ccc(CN2CCC(Nc3ncnc4c3CCNCC4)C2)cc1` (stereo not drawn): the “Percent Effect” value stood at 76.79%.
`CCS(=O)(=O)N1Cc2ncn(CC3CC3)c2C(COC)C1` (stereo not drawn): the “Percent Effect” value is 96.93%.
The value for `Cc1cc(CN2CCOCS2(=O)=O)ccc1F` was -11.48%.
The value for `Cc1ccsc1C(=O)N1CCC(O)(CN2CCc3ccccc3C2)C1` (stereo not drawn) was 107.5%; that for `Cl.Cl.c1csc(N2[C@H](Cn3cncn3)C[C@@H]3CNCC[C@@H]32)n1` was 3.496%.
With `CCc1ccc2nc(C)cc(C(=O)N[C@@H]3C[C@@H](CO)N(C)C3)c2c1`, the “Percent Effect” value turned out to be 90.46%.
In the case of `CCO[C@@H]1CN(S(=O)(=O)c2cn(C)cn2)[C@@H]2CCCO[C@@H]21.O=C(O)C(F)(F)F`, the “Percent Effect” value was -6.587%.
The value for `CCCc1cnc(C)nc1N1CCC2(CC1)CNC(=O)O2` was 7.463%.
Take `CC1COc2ccccc2N1C(=O)c1ccc(=O)n(C)c1` (stereo not drawn): the “Percent Effect” value is given as -18.38%.
Turning to `CC(=O)N1CCC2(CC1)CC(N1CCOCC1)c1ccc(C)cc12.O=C(O)C(F)(F)F` (stereo not drawn), the “Percent Effect” value is 0.6002%.
Regarding `CC(C)(C)c1nnc(NCC(=O)N2CCc3sccc3C2)s1`, the “Percent Effect” value is reported as 0.7468%.
Regarding `O=C(c1ccc(N2CCCC2)nn1)N1CCCc2ccc(F)cc21`, the “Percent Effect” value turned out to be -11.11%.
The value for `CCC[C@H]1CN(Cc2ccc(N(C)C)nc2)C[C@@H]1NS(=O)(=O)CC` was 9.48%; that for `Cn1ccc(C(=O)N(CC(F)F)c2cccc(Cl)c2)cc1=O` was -3.04%; that for `Cn1nc(C(=O)N2CCOCC2)c2c1CN(CC1CC1)C2.O=C(O)C(F)(F)F.O=C(O)C(F)(F)F` was 102.2%.
Consider `NC(=O)N1CCC2(CCN(C(=O)c3cccnc3)CC2)C1.O=C(O)C(F)(F)F`, for which the “Percent Effect” value is 118.8%.
Then `Cn1cc(C(=O)Nc2cccc(CCN3CCCC3)c2)ccc1=O`, with -2.076%; and `Cc1noc(C)c1C(=O)N(C)C(C)c1cccnc1` (stereo not drawn), with 4.505%.
As for `O=C(NCCOc1ccc(Cl)cc1)N1CCS(=O)(=O)CC1`, the “Percent Effect” value is reported as 9.107%.
The value for `COCC(c1ccccn1)N(C)C(=O)c1cc(-c2cccn2C)n[nH]1` (stereo not drawn) was -5.051%.
In the case of `CCS(=O)(=O)N1C[C@@H](O)[C@H](Oc2cccc(F)c2)C1`, the “Percent Effect” value stood at 115.8%.
Turning to `CC(C)OCc1cccc(NC(=O)N2CCCC(CCC(N)=O)C2)c1` (stereo not drawn), the “Percent Effect” value is -9.131%.
Take `CC(C)Oc1ccc(C(=O)N2CC[C@H](O)[C@@H](n3ccnc3)CC2)cc1`: the “Percent Effect” value is given as 122.3%.
The value for `CCC(C)c1ccc(NC(=O)C2CCN(C(=O)N(C)C)CC2)cc1` (stereo not drawn) was -1.822%; that for `COCc1cc(C[C@@H]2CC[C@H](O)[C@@H](CN(C)C)O2)no1` was 7.016%.
Turning to `CC(C)Cc1ncc2c(n1)CN(c1cc(N)nc(N)n1)C2`, the “Percent Effect” value is on record as 16.38%.
As to `CCC(C)N1CCC(Oc2ccc(C(=O)NCCN(C)C)cc2Cl)CC1` (stereo not drawn), the “Percent Effect” value is given as 0.8675%.
The value for `CCn1nccc1CNC(=O)Cn1cc2c(n1)c(C)nn2C(C)C` was 116.7%; that for `Cc1cc(C)cc(CNCCS(=O)(=O)N2CCOCC2)c1` was -11.28%; that for `CCC(C)CN1CCC(n2cc(C3CCCCC3)nn2)CC1` (stereo not drawn) was -12.86%.
The value for `CNc1nc(C)c(C(=O)N2CCCCC2CCN2CCOCC2)s1` (stereo not drawn) was -13.11%; that for `Cc1nn(C)c2nc(-c3ccccn3)nc(NCCC3CCCN3C)c12` (stereo not drawn) was -7.173%.
Then `Cc1cc(C(=O)N2CCCC3(CN(C)C(=O)O3)C2)c2ccc(F)cc2n1` (stereo not drawn), with -8.064%; and `CN1CC2(CCN(C(=O)c3coc4c3C(=O)CCC4)C2)OC1=O` (stereo not drawn), with -2.236%; and `CCCc1noc(CCC(=O)N2CCCC2Cn2cc(C)cn2)n1` (stereo not drawn), with 127.2%.
Turning to `CO[C@H]1CNC[C@@H]1NC(=O)c1cc(C)nc2c(C)c(C)ccc12`, the “Percent Effect” value is -8.867%.
As for `CNS(=O)(=O)CC(=O)N(Cc1ccccc1)c1ccc(C)cc1`, the “Percent Effect” value is on record as -6.093%.
Consider `O=C(NCCN1CCCCCC1=O)NCc1ccc(Cl)s1`, for which the “Percent Effect” value is -3.851%.
`FC(F)(F)c1cc(N2CCc3ncnc(NC4CC4)c3CC2)ncn1`: the “Percent Effect” value is given as -22.18%.
Then `O=C(NCCn1cnc(C2CCCC2)cc1=O)NCc1cccs1`, with 5.486%; and `CCN(CC)C(=O)N1CCN(Cc2cnc(C)nc2)[C@H]2CS(=O)(=O)C[C@H]21`, with 94.21%; and `CCN1CCN(c2ccc(C(=O)NC(C)c3ccncc3)cc2)CC1` (stereo not drawn), with -3.258%.
Take `CC(C)(C)C(=O)NCCn1ccc(-c2ccncc2)n1`: the “Percent Effect” value amounted to -1.821%.
Then `Cc1noc(C(C)C)c1C(=O)NCCCN1CCC(C)CC1`, with 80.48%; and `Cc1noc([C@@H]2C[C@H]3CN(C(=O)C4CCN(C)CC4)C[C@H]3O2)n1.O=C(O)C(F)(F)F`, with 11.84%; and `Cn1nnc2c1CCN(S(C)(=O)=O)C2COCC1CC1` (stereo not drawn), with -21.64%.
Then `COc1nonc1NCn1nc(C)cc1C`, with 152%.
Turning to `Cc1cccc(N2Cc3nc(=O)[nH]n3C2=O)c1`, the “Percent Effect” value is recorded as 2.871%.
Then `CC(C)CCn1cc(C(C(=O)O)N2CCCN(C3CCCC3)CC2)cn1` (stereo not drawn), with 99.16%.
Then `Cn1nc(C(C)(C)C)cc1NC(=O)Cn1ccccc1=O`, with 13.92%; and `Cn1ccnc1SCCNC(=O)c1cc(S(N)(=O)=O)ccc1F`, with -8.563%.
Then `CCC[C@@H]1CN(S(=O)(=O)c2ccc(C)c(F)c2)C[C@H]1N(C)C`, with -4.153%; and `COc1cccc(NC(=O)CN(C(C)C)C2CC2)c1`, with 1.237%; and `CC1CCN(CC2(O)CCCN(Cc3cccc(F)c3F)C2=O)CC1` (stereo not drawn), with -9.136%.
With `COc1ccnc(N2CCN(C(=O)c3cnc(C4CC4)s3)CC2)n1`, the “Percent Effect” value was found to be -14.05%.
As to `O=C(O)C(F)(F)F.O=c1ccc2c([nH]1)CCC(NCc1ccc3c(c1)OCO3)C2` (stereo not drawn), the “Percent Effect” value was 106.8%.
In the case of `c1csc(N2CCN(Cc3cc4n(n3)CCNC4)CC2)n1`, the “Percent Effect” value is listed as -2.451%.
Then `O=C(CNC(=O)Nc1cccc(Cl)c1SC(F)F)NC1CC1`, with -13.14%.
The value for `CCc1ccc(CN(CCN(C)C)Cc2ccc(C)s2)nc1` was 19.31%.
For the compound `Cn1ccnc1CN1CCN(Cc2cc(-c3ccccc3)no2)CC1`, the “Percent Effect” value is recorded as 10.9%.
The value for `CCN(Cc1ccoc1)C(=O)c1cc(S(N)(=O)=O)c(C)o1` was -22.47%.
`CNc1cncc(C2CCN(C(=O)c3cnco3)CC2)n1`: the “Percent Effect” value was 87.6%.
Consider `O=C1CCC2(CCCN(C(=O)c3cccs3)C2)N1` (stereo not drawn), for which the “Percent Effect” value is on record as -85.27%.
Then `Cc1noc(C)c1-c1nc(C2CCCN(C(=O)C(C)C)C2)ccc1CO` (stereo not drawn), with 110.5%; and `c1ccc(N2CCN(Cc3cnc(C4CCCCO4)nc3)CC2)nc1` (stereo not drawn), with 112.3%; and `CC(CCc1ccc(O)cc1)NC1CCN(C(=O)C(C)C)CC1` (stereo not drawn), with 2.314%.
As for `COc1ccccc1N1CCN(c2nc(N)nc3[nH]cnc23)CC1`, the “Percent Effect” value came out at 106.2%.
As to `COCC(=O)NCC1CCN(Cc2ccsc2)CC1`, the “Percent Effect” value is on record as 155%.
The value for `COc1ccc(CNC(=O)CCn2cc(C)cn2)cc1C` was -6.428%; that for `Cc1oc(C)c(C(=O)NS(=O)(=O)c2ccc3c(c2)OCCCO3)c1C` was 0.6682%.
Then `Cc1c(C)n(Cc2ccccn2)c2nc3c(c(N)c12)CCCC3`, with 5.52%.
As to `COCCN1C(=O)[C@H]2CC[C@@H]1CN(c1nccc(C)n1)C2`, the “Percent Effect” value was 1.615%.
Then `CC(CNC(=O)Nc1cn[nH]c1)N1CCCC1` (stereo not drawn), with 127.7%.
Then `CCC(Oc1ccc(N(C)S(C)(=O)=O)cc1)C(=O)N(C)C` (stereo not drawn), with -17.11%.
For the compound `CCc1nc(C2CCCN(C(=O)c3cn(C)nc3C)C2)no1` (stereo not drawn), the “Percent Effect” value is -1.661%.
Take `CC(NC(=O)Cc1cccs1)(C(N)=O)c1cccc(Cl)c1` (stereo not drawn): the “Percent Effect” value was found to be 80.31%.
The value for `CN(C)CCOc1ccc(CNC(=O)c2cccc(Cl)c2Cl)cc1` was 13.68%.
The value for `CC(C)(C)c1noc(CCC(=O)N(CC2CCOC2)C2CC2)n1` (stereo not drawn) was 7.667%.
As for `CC(C)Oc1cccc(C(=O)C2CCCN(C(=O)c3cncs3)C2)c1` (stereo not drawn), the “Percent Effect” value stood at 11.61%.
